According to PubChem BioAssay (Tox21):
Inconclusive results are not listed. Where a call stands in place of a potency, no number is given. Active and inactive are the calls of the source. Calls come from the whole dose curve; as a rule, active = well fitted cell-killing curve with a large enough effect in the repeat runs; inconclusive = weak or mixed curves, or effect the other way; inactive = no such curve, though single readings can be large or run the other way. Positions of bridges follow the written chain, without caps; N, C: chain ends. Where a SMILES comes first, the peptide text is derived from it. Non-standard residues stand in square brackets, D forms with d. Residues, ends and D or L forms follow the SMILES beside them. hArg = N=C(N)NCCCC[C@H](N)C(=O)O; Mpa = O=C(O)CCS

test: qHTS assay for small molecule activators of the heat shock response signaling pathway - cell viability counter screen (AID 743209); settings: HSE-bla HeLa viability, CellTiter-Glo luminescence, 5 h; series mostly up to 62.6 µM; note: nearly all actives have a fitted effect of over 50% in size
Description: U.S. Tox21 Program National Center for Advancing Translational Sciences [NCATS] NIH Chemical Genomics Center [NCGC] U.S. Environmental Protection Agency [EPA] National Institutes of Environmental Health Sciences [NIEHS] National Toxicology Program [NTP] U.S. Food and Drug Administration [FDA] Tox21 Assay Overview: Various chemicals, environmental and physiological stress conditions may lead to the activation of heat shock response/ unfolded protein response (HSR/UPR). There are three heat shock transcription factors (HSFs) (HSF-1, -2, and -4) mediating transcriptional regulation of the human HSR. To identify the compounds that activate HSR signaling, HSE-bla HeLa cell line (Invitrogen, Carlsbad, CA, USA) containing a beta-lactamase reporter gene under the control of the heat shock response elements was used to screen Tox21 10K compound library. The cytotoxicity of the Tox21 compound library against the HSE-bla HeLa cell line was tested in parallel by measuring the cell viability using CellTiter-Glo assay (Promega, Madison, WI) in the same wells.
Tox21 Assay Protocol Summary: The CellSensor HSE-bla HeLa cells (Invitrogen, Carlsbad, CA, USA) were dispensed at 1500 cells/6uL/well into 1536-well black wall/clear bottom plates using a Multidrop combi (Thermo Fisher Scientific, Waltham, MA) dispenser. After the assay plates were incubated at 37 C and 5% CO2 overnight, 23 nL of compounds dissolved in DMSO, positive controls or DMSO only was transferred to the assay plate by a Pintool station (Kalypsys, San Diego, CA). The plates were incubated at 37 C for 5 h. After 1 uL of LiveBLAzerTM B/G FRET substrate was added using a Flying Reagent Dispenser (FRD, Beckman Coulter, Indianapolis, IN, USA), the plates were incubated at room temperature for 2.5 h, and fluorescence intensity was measured by an Envision plate reader (PerkinElmer, Shelton, CT). For cell viability readout that measures cytotoxicity, 3 ul/well of CellTiter-Glo reagent was added into the assay plates using a FRD. After 30 min incubation at room temperature, the luminescence intensity in the plates was measured using a ViewLux (PerkinElmer) plate reader.

Structure (SMILES)	Potency
CC/C=C\CCOC(=O)c1ccccc1O	inactive
O=NN(CCCl)C(=O)NC1CCCCC1	inactive
OCC1(CO)COCOC1	inactive
COP(=O)(O)OP(=O)(O)OC	inactive
CC(=O)O[C@H]1C[C@@H]2CC[C@@]1(C)C2(C)C	inactive
CCC(=O)c1c(O)cc(O)cc1O	inactive
O=C=NCC1CCCC(CN=C=O)C1 (stereo not given)	inactive
Cc1c(N)cccc1Cl	inactive
CC1(C)CC(OC(=O)CCCCCCCCC(=O)OC2CC(C)(C)NC(C)(C)C2)CC(C)(C)N1	inactive
C=CC(=O)OCC1CCCO1 (stereo not given)	inactive
CCOC(CN1CCN(CC(C)C(=O)c2ccccc2)CC1)c1ccccc1 (stereo not given)	inactive
Cc1c(C(=O)c2c[nH]n(C)c2=O)ccc(S(C)(=O)=O)c1C1=NOCC1	inactive
CCCCCC/C=C/C(=O)OC	inactive
CSc1cnccn1	inactive
NC(=O)[C@@H]1CSSCCC(=O)N[C@@H](CCCCN=C(N)N)C(=O)NCC(=O)N[C@@H](CC(=O)O)C(=O)N[C@@H](Cc2c[nH]c3ccccc23)C(=O)N2CCC[C@H]2C(=O)N1 ([Mpa][hArg]GDWPC-NH2; disulfide 1-7)	inactive
O=C(O)CSCC(=O)NC1CCSC1=O (stereo not given)	inactive
COC(=O)CCCCC(=O)O	inactive
CC(=O)N[C@@H](CO)C(=O)N[C@@H](CC(=O)O)C(=O)N[C@@H](CCCCN)C(=O)N1CCC[C@H]1C(=O)O (Ac-SDKP-OH)	inactive
CC1OCCC1=O (stereo not given)	inactive
c1ccc(B(c2ccccc2)c2ccccc2)cc1	inactive

Structure (SMILES)	Potency
CCCSSCCC	inactive
CCCCCCCCCCCCCBr	inactive
O=[N+]([O-])c1c(Cl)cc(Cl)cc1Cl	inactive
C=Cc1ccc(C(C)(C)C)cc1	inactive
COC(C)(OC)OC	inactive
[O]=[Mo](=[O])=[O]	inactive
N[C@@H](CSCCCO)C(=O)O	inactive
CC(C)NC(=O)c1ccc(C=O)cc1	inactive
CCCCOC(=O)C(C)O (stereo not given)	inactive
c1ccc(-c2nn[nH]n2)cc1	inactive
CC(=O)C(C)O (stereo not given)	inactive
C=C(C)[C@@H]1CC=C(C)CC1	inactive
COc1cc(OC)nc(O[C@H](C(=O)O)C(OC)(c2ccccc2)c2ccccc2)n1	inactive
CCC(C)C(=O)OCCc1ccccc1 (stereo not given)	inactive
CC(C)NCC(O)c1ccc2ccccc2c1 (stereo not given)	inactive
CN(C)C(C)(C)CO	inactive
O=C(CCCl)NCCc1ccccc1	inactive
CCN(CC)CCN	inactive
CC(C)CO	inactive
O=C1CCCCO1	inactive
